Bioassay records from PubChem BioAssay.
IDE cell inh = human IDE inhibitors in live cells, primary screen, fluorescence polarization, HEK cells, FAbetaB substrate. inhibition, % at 5.59 µM. AID 434962, 2010. hit rate 0.41% among 320,000. Insulin-degrading enzyme (Homo sapiens), P14735. FAbetaB cleavage;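 active means percent inhibition above the average of all tested compounds plus 3 SD, set per screening campaign, cut at about 16% in these data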;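 further: IDE supplied by intact live HEK cells; FP after avidin binding of uncleaved biotin substrate so inhibition keeps polarization high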
Rpn11 inh = Rpn11 (PSMD14) deubiquitinase inhibitors, primary screen, biochemical, fluorescence polarization, uHTS; human 26S proteasome, Ub4-pepOG fluorescence polarization; 20S core pre-blocked with epoxomicin; hit rate 0.59% among 360,000; 26S proteasome non-ATPase regulatory subunit 14 (Homo sapiens), O00487; inhibition, % at 20 µM;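 active means inhibition at 20 µM, scaled to each plate's controls, above about 33%, limit read from the data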
Target sequence (O00487 whole entry, looked up): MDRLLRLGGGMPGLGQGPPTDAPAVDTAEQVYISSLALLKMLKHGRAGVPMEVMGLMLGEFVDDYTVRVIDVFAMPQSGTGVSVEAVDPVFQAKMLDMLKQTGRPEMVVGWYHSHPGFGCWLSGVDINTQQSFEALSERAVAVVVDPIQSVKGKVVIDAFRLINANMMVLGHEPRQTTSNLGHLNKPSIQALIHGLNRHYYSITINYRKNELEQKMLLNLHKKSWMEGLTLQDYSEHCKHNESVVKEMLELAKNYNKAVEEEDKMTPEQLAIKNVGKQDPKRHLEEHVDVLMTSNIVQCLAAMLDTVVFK
Calb FLC = C. albicans growth inhibition with fluconazole, primary screen, CaCi-2 strain, Alamar Blue fluorescence | C. albicans CaCi-2 (fluconazole-resistant clinical isolate) + fluconazole, 48 h | growth inhibition, % (concentration not given with the values) | hit rate 0.57% among 300,000 | AID 1979, 2009;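 active means growth inhibition above about 58% in most replicates, limit read from the data, passing the limit was not always enough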;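 further: all wells also contain fluconazole at 8 µg/ml as a sub-toxic cotreatment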
Rin1 Abl inh = inhibitors of Rin1-Abl protein binding, primary screen, biochemical, TR-FRET; AID 588664, 2011; inhibition, % at 7.35 µM; Tyrosine-protein kinase ABL1 (Homo sapiens) + Ras and Rab interactor 1 (Homo sapiens), …; hit rate 0.4% among 360,000; in the data active means inhibition above about 5%, passing the limit was not always enough
IDE act = human IDE activators in live cells, primary screen, fluorescence polarization, HEK cells, FAbeta-B substrate; hit rate 0.073% among 340,000; Insulin-degrading enzyme (Homo sapiens), P14735; activation, % at 5.96 µM; FAbeta-B cleavage; 0% vehicle, 100% cell-free pure enzyme wells; AID 493087, 2011;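 active means activation above the mean of all tested compounds plus 3 SD, set per screening campaign, cut at about 17% in these data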
TPT1 inh = Candida albicans TPT1 enzyme inhibitors, primary screen, biochemical, fluorescence polarization; recombinant caTPT1, FP RNA substrate dephosphorylation; AID 1962, 2009; inhibition, % at 5 µM; hit rate 0.81% among 300,000;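 active means inhibition above the mean of all tested compounds plus 3 SD, set per screening campaign, cut at about 24% in these data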
TPT1 inh confirm = Candida albicans TPT1 inhibitors, confirmation, biochemical, fluorescence polarization, triplicate | shares compounds with TPT1 inh | recombinant caTPT1, RNase T1 coupled | inhibition, % at 5 µM | hit rate 74% among 2,400;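 active means inhibition above the primary screen limit, the mean inhibition of all tested compounds plus 3 SD, cut at about 25% in these data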
RNase T1 inh = RNase T1 inhibitors, counter-screen for TPT1 inhibitor project, biochemical, fluorescence polarization. shares compounds with TPT1 inh. RNase T1 cleavage, 1536-well. inhibition, % at 5 µM. hit rate 83% among 2,400. AID 2153, 2009;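 active means inhibition above the solvent-only control well mean plus 3 SD, limit set per screening run, cut at about 23% in these data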;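 further: inhibitors block cleavage so intact labeled substrate keeps polarization high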
Target sequence (P00651 whole entry, looked up): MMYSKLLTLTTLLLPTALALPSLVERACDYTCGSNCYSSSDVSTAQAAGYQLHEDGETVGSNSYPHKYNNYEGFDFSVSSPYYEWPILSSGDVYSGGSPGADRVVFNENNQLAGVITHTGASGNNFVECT
Rpn11 inh conf = Rpn11 (PSMD14) deubiquitinase inhibitors, confirmation, biochemical, fluorescence polarization, single concentration; purified human 26S proteasome, Ub4-pepOG fluorescence polarization; proteasome pretreated with epoxomicin; shares compounds with Rpn11 inh; hit rate 29% among 1,900; inhibition, % at 20 µM; in the data active means inhibition above about 40%
MMP-2 inh = MMP-2 enzyme inhibition, confirmation, counter-screen for RPN11 inhibitor project, biochemical, fluorescence, single concentration; hit rate 4% among 1,900; AID 602330, 2012; shares compounds with Rpn11 inh; recombinant MMP-2, FRET peptide cleavage fluorescence; inhibition, % at 20 µM; in the data active means inhibition above about 40%;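 further: human MMP-2 activated beforehand with APMA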
Thrombin FP = bovine thrombin protease inhibition, confirmation, counter-screen for Rpn11 inhibitor project, biochemical, fluorescence polarization, single concentration; inhibition, % at 20 µM; AID 602333, 2012; bovine thrombin cleavage of Ub4-pepOG; hit rate 13% among 1,900; shares compounds with Rpn11 inh;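 active means mean inhibition at least 40% at 20 µM, or signal 3 deviations below plate average, so some actives read negative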
Rin1-Abl confirm = Rin1-Abl binding inhibitor retest, confirmation, biochemical, TR-FRET | shares compounds with Rin1 Abl inh | AID 602124, 2011 | inhibition, % at 7.35 µM | hit rate 49% among 1,300 | purified proteins
GFP quencher = GFP fluorescence inhibitors and quenchers, artefact control for Rin1-Abl interaction inhibitor project, biochemical | shares compounds with Rin1 Abl inh | inhibitors/quenchers counterscreen | inhibition, % at 6.75 µM | hit rate 8.5% among 1,300 | AID 602125, 2011;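 further: ABL1-eGFP fusion protein alone without its partner RIN1-SBP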
Large screens that a line does not name were inactive (follow-up assays come after a bar, where shown). This is a sample that favours compounds with a hit; in the whole collection about 2.3% have one here. Unless noted, no stated cut-off is given here; in the data, active means inhibition above about 6.5%; inactive means the rest.

CCOC(=O)c1c(C)[nH]c(C(=O)OCC(=O)N(CC(C)C)C2CCS(=O)(=O)C2)c1C (stereo not drawn)	none (no result: Calb FLC, TPT1 inh)
Cc1cc(=O)[nH]c(N/N=C/c2c(O)n(-c3ccccc3)c(=O)c3ccccc23)n1	Rpn11 inh 65.9, TPT1 inh 36.0 | TPT1 inh confirm 32.0 | RNase T1 inh 38.9 | Rpn11 inh conf 43.2 | MMP-2 inh inactive | Thrombin FP inactive
Cc1cccc(-n2c(N)c(-c3nc4ccccc4n3C)c3nc4ccccc4nc32)c1	Rin1 Abl inh 12.4, TPT1 inh 26.0 | TPT1 inh confirm 25.0 | RNase T1 inh 36.1 | Rin1-Abl confirm inactive | GFP quencher inactive
COc1ccc(-c2nc3c(Cl)cc(C(F)(F)F)cn3c2Cc2ccc(C)cc2)cc1OC	none (no result: IDE cell inh, Calb FLC, IDE act, TPT1 inh)
CC(=O)c1cccc(-c2ccc3c(=O)[nH]c(Nc4ccccc4)cc3c2)c1	Rpn11 inh 84.7, TPT1 inh 30.4 | TPT1 inh confirm 58.9 | RNase T1 inh 71.0 | Rpn11 inh conf inactive | MMP-2 inh inactive | Thrombin FP inactive
C=CC[n+]1c(-c2ccc(OC)c(OC)c2)csc1NNC(=O)Nc1ccccc1	Rpn11 inh 52.0, TPT1 inh 24.6 | TPT1 inh confirm inactive | RNase T1 inh inactive | Rpn11 inh conf inactive | MMP-2 inh 48.2 | Thrombin FP inactive
Cc1noc(C)c1C(=O)N1CCC1(C)C(=O)NS(=O)(=O)c1ccccc1Cl (stereo not drawn)	none (no result: IDE cell inh, Calb FLC, IDE act, TPT1 inh)
COc1ccc(NC(=O)CN(C)S(=O)(=O)c2ccc(C)cc2)c([N+](=O)[O-])c1	Rpn11 inh 82.1, TPT1 inh 40.8 | TPT1 inh confirm 48.9 | RNase T1 inh 62.0 | Rpn11 inh conf inactive | MMP-2 inh inactive | Thrombin FP inactive
CCCN1C(=O)/C(=C/c2c(NCCCOC(C)C)nc3c(C)cccn3c2=O)SC1=S	Rpn11 inh 109.7, TPT1 inh 120.7 | TPT1 inh confirm 115.6 | RNase T1 inh 128.7 | Rpn11 inh conf 83.5 | MMP-2 inh inactive | Thrombin FP 48.5
CN1CCN(C(=O)/C(=C/c2ccc(N(C)C)cc2)NC(=O)c2ccccc2)CC1	Rpn11 inh 48.7, TPT1 inh 44.9 | TPT1 inh confirm 48.2 | RNase T1 inh 58.1 | Rpn11 inh conf inactive | MMP-2 inh inactive | Thrombin FP inactive
CCCN1CCC(=O)N(CCN=[N+]=[N-])CC1	none
COc1cc(/C=C2\CC/C(=C\c3cc(OC)c(O)c(OC)c3)C2=O)cc(OC)c1O	Rpn11 inh 111.9, Rin1 Abl inh 30.2, TPT1 inh 91.0 (no result: Calb FLC) | TPT1 inh confirm 95.0 | RNase T1 inh 100.6 | Rpn11 inh conf 88.6 | MMP-2 inh inactive | Thrombin FP 80.5 | Rin1-Abl confirm 34.4 | GFP quencher 23.8
NC(=O)CC(NC(=O)Cc1cccc2ccccc12)c1ccc(NC2CCN(Cc3ccccc3)CC2)c([N+](=O)[O-])c1 (stereo not drawn)	Rpn11 inh 41.8, TPT1 inh 25.7 | TPT1 inh confirm 28.9 | RNase T1 inh 40.5 | Rpn11 inh conf inactive | MMP-2 inh inactive | Thrombin FP inactive
O=C(O)C1C2C=CC(C2)C1C(=O)NCc1ccc(Cl)cc1Cl (stereo not drawn)	none
O=C(OCc1ccccc1)N1CCC2CC1c1ccc(N3CCN(Cc4ccc5c(c4)OCO5)CC3)cc12 (stereo not drawn)	none (no result: IDE cell inh, Calb FLC, IDE act, TPT1 inh)
N#Cc1c(SCC(=O)Nc2nccs2)sc2c(O)cc(=O)[nH]c12	Rpn11 inh 60.5, TPT1 inh 79.0 | TPT1 inh confirm inactive | RNase T1 inh inactive | Rpn11 inh conf inactive | MMP-2 inh inactive | Thrombin FP inactive
CCN1C(=O)/C(=C/c2c(C)nn(C)c2C)SC1=S	Rpn11 inh 38.4, TPT1 inh 24.3 | TPT1 inh confirm 34.0 | RNase T1 inh 44.6 | Rpn11 inh conf inactive | MMP-2 inh inactive | Thrombin FP inactive
O=C(/C=C\Nc1ccc2c(c1)OCO2)c1ccc(Cl)s1	Rpn11 inh 35.8, TPT1 inh 24.7 | TPT1 inh confirm 39.4 | RNase T1 inh 49.5 | Rpn11 inh conf inactive | MMP-2 inh inactive | Thrombin FP inactive
Cc1ccccc1N=C(c1ccccc1)C1C(=O)c2ccccc2C1=O	none (no result: IDE cell inh, Calb FLC, IDE act, TPT1 inh)
COc1cccc(-c2ncc3ccccc3c2COC(=O)N(C)C)c1	none (no result: Calb FLC, TPT1 inh)
COC(=O)/C=c1/s/c(=C(\C#N)C(=O)NCc2ccco2)n(-c2ccc(C)cc2)c1=O	Rpn11 inh 56.6, TPT1 inh 82.2 | TPT1 inh confirm inactive | RNase T1 inh 27.3 | Rpn11 inh conf inactive | MMP-2 inh inactive | Thrombin FP inactive
COCCN=c1scc(-c2ccco2)n1/N=C/c1ccc(O)c(O)c1O	Rin1 Abl inh 20.0, TPT1 inh 51.9 (no result: Calb FLC) | TPT1 inh confirm 60.0 | RNase T1 inh 70.5 | Rin1-Abl confirm 13.4 | GFP quencher 11.2
c1csc(-c2ccn[nH]2)c1	none
